# In the library only some 3.4% were active in any assay of this set; here they are far more common.
# FBW7 act: FBW7 E3 ligase activators, primary screen, biochemical, AlphaScreen, human; AlphaScreen FBW7–phospho-cyclin E peptide binding, activator screen; F-box/WD repeat-containing protein 7 (Homo sapiens), Q969H0; 0.13% of 650,000 active; normalized activity (activation), % at 26.1 µM; AID 1259310, 2017; in the data active = normalized activity above about 1.9%;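 note: purified mutant Fbw7 with reduced substrate affinity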
# GPR151 ag: activators of human GPR151, primary screen, cell-based, PathHunter beta-arrestin, luminescence; G-protein coupled receptor 151 (Homo sapiens), Q8TDV0; PathHunter beta-arrestin GPR151 cells; activation, % at 11.2 µM; 1% of 650,000 active; in the data active = activation above about 4.9%;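 note: 0% = median of compound wells and 100% = cells with positive control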
# Target sequence (Q8TDV0 whole entry, looked up): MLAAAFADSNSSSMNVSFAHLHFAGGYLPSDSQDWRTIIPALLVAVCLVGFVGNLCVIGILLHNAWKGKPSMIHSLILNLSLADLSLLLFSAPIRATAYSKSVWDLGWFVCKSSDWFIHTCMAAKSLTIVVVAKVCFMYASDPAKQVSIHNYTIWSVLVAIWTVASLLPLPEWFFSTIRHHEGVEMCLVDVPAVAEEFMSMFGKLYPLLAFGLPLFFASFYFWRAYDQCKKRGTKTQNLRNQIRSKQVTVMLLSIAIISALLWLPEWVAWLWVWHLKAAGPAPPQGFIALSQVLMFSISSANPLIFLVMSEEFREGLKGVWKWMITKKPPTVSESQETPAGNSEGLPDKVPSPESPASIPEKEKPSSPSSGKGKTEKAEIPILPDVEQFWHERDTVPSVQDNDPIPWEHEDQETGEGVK
# TEAD-YAP block: TEAD-YAP interaction inhibition, primary screen, TEAD-YAP interaction inhibitor project, luminescence, HEK-TIYL cells; TEAD-Gal4/YAP UAS-luciferase luminescence; 1.4% of 640,000 active; inhibition, % at 9.12 µM; in the data active = inhibition above about 32%;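 note: 0% = median of test compound wells and 100% = reference inhibitor wells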
# MITF inh: MITF inhibitors, primary screen, biochemical, AlphaScreen, human; Microphthalmia-associated transcription factor (Homo sapiens), O75030; AlphaScreen MITF homodimerization, bead proximity signal; inhibition, % at 2.6 µM; 0.91% of 650,000 active; in the data active = inhibition above about 50%;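 note: 0% = vehicle wells with protein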
# GPR151 conf act: GPR151 activators, triplicate retest, confirmation, cell-based, PathHunter beta-arrestin, luminescence; shares compounds with GPR151 ag; GPR151 PathHunter beta-arrestin cells, 90 min; % of EA-reagent control over plate median; activation, % at 11.2 µM; 6,700 tested, under 10 active; AID 1508609, 2020;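 active = mean percent activation across replicates above the confirmation screen cutoff of 4.91%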
# GPR119 ag: GPR119 activators in beta-arrestin cells, counter-screen for GPR151 activator project, cell-based, PathHunter beta-arrestin, luminescence, triplicate; shares compounds with GPR151 ag; 0.3% of 6,700 active; 90 min; 0 = compound-well median, 100 = enzyme-acceptor control; AID 1508611, 2020; activation, % at 11.2 µM;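 active = mean percent activation in the counterscreen above 29.09%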;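 note: counterscreen on off-target GPR119 to flag nonselective hits from the GPR151 activator screen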
# An asterisk follows results filed as active; x = no result given.
SMILES,FBW7 act,GPR151 ag,TEAD-YAP block,MITF inh,GPR151 conf act,GPR119 ag
COc1cc(CNCCO)cc(Br)c1OCc1ccccc1,1,-1,0,16,x,x
CCNC(=O)N1CCC(Cn2c(COc3ccccc3)nc3ccccc32)CC1,0,0,-8,3,x,x
COc1ccc(CCCC(=O)Nc2ccccc2C)cc1C,0,1,9,5,x,x
CC(=O)NC(CC(C)C)c1nnc2n1CCN(Cc1cc3ccccc3s1)CC2 (stereo unspecified),0,-1,3,3,x,x
O=C(O)/C=C/c1cn(-c2ccccc2)nc1-c1cccc([N+](=O)[O-])c1,0,5.3*,13,15,-1,-12
COc1cccc(C(=O)Nc2cc(C)on2)c1,0,-4,-20,4,x,x
COC(=O)c1sc2ccccc2c1NC(=O)CSCc1ccccc1,0,3,3,0,x,x
COc1ccc2cc(S(=O)(=O)NC3CCCCC3)ccc2c1,0,5.2*,-2,6,0,11
CC(=O)Nc1ccc(NC(=O)C(Sc2ccccc2)c2ccccc2)cc1 (stereo unspecified),0,0,-5,-18,x,x
COc1ccc(CN2CCC(CNC(=O)C3CCCN(c4nccc(C)n4)C3)CC2)cc1 (stereo unspecified),0,1,-1,-3,x,x
CCCCC[C@H](O)/C=C/[C@H]1[C@H](O)CC(=O)[C@@H]1CCCCC(=O)O,x,-3,x,12,x,x
O=C1CCCN2C(=N1)SC(=S)N2CN1CCN(c2ccccc2)CC1,0,-1,5,0,x,x
CC12CCC(C(=O)Nc3ccccc3C(F)(F)F)(C(=O)C1=O)C2(C)C (stereo unspecified),0,6.1*,0,-19,0,4
CCOC(=O)CNC(=O)N(Cc1ccccc1)Cc1ccccc1,0,5.3*,-7,-8,0,-7
CCOC(=O)CN1C(=O)COc2ccc(Cl)cc21,0,5.6*,0,-4,0,-6
CN(Cc1ccccc1)C(=O)Cn1ncc2ccsc2c1=O,0,5.6*,-30,-7,-1,-22
CCOc1ccc(/C(O)=C2\C(=O)C(=O)NC2c2ccc(O)c(OCC)c2)cc1 (stereo unspecified),0,1,10,29,x,x
COC(=O)CN(c1ccc(C)cc1)S(=O)(=O)c1c(C)[nH]c(=O)[nH]c1=O,0,2,2,6,x,x
O=C(Nc1ccc2[nH]ncc2c1)C1CN(Cc2ccccc2)CC1c1ccc(C(F)(F)F)cc1 (stereo unspecified),0,-2,3,-5,x,x
COc1cc(Nc2nc(NCCCN3CCCC3=O)nc3c2ncn3-c2ccsc2)cc(OC)c1OC,0,-2,14,8,x,x
Cc1ccc(OCC(=O)N/N=C/c2ccc(O)c([N+](=O)[O-])c2)cc1C,0,-1,-3,-2,x,x
Cc1ccccc1NC(=O)Cn1nnc(C(N)=O)c1N,0,0,5,10,x,x
COc1ccc(CC2(CO)CCN(Cc3ccc(NC(C)=O)cc3)CC2)cc1,0,5.9*,7,10,2,-4
c1ccc2c(N3CCCCCC3)nc(CN3CCCC3c3nccs3)nc2c1 (stereo unspecified),0,5.0*,-2,-1,0,-4
COc1cc(CN2CCN(C3CCN(C(C)=O)CC3)CC2CCO)cc(OC)c1 (stereo unspecified),0,0,-6,6,x,x
SMILES,FBW7 act,GPR151 ag,TEAD-YAP block,MITF inh,GPR151 conf act,GPR119 ag
COc1ccc(CNC(=O)CN(C)S(=O)(=O)c2ccc(Cl)cc2)cc1,0,5.4*,4,13,0,-5
Cc1nn(C)c(C)c1/C=C(/C(=O)C(C)C)n1cncn1,0,1,4,33,x,x
O=C(NCC1CCN(C2CCCC2)C1)c1cnn2ccccc12 (stereo unspecified),0,0,-2,3,x,x
Cc1ccc(Nc2ncnc3sc4c(c23)CCCC4)cc1,0,20*,5,17,1,-2
CC(C)N(C(=O)C[n+]1cccc(/C=N/O)c1)C(C)C,0,1,-5,6,x,x
O=C(Nc1ccc(-c2cn[nH]c2)cc1)C1CCc2ccccc2C1 (stereo unspecified),0,5.4*,-4,-5,0,8
O=C(CSC1CC(=O)N(c2ccc(F)cc2)C1=O)Nc1cccc(F)c1 (stereo unspecified),0,0,-3,5,x,x
Cc1ccc(Cl)cc1NC(=O)Cn1cnc2c(-c3ccccc3)csc2c1=O,0,7.3*,1,1,-1,-1
CCc1cc(C(=O)Cc2ccc3c(c2)OCCCO3)c(O)cc1OC,0,5.2*,-3,-6,-2,-15
CCOC(=O)C1=C(CN2CCN(CC)CC2)NC(=O)NC1c1cc(C)ccc1C (stereo unspecified),0,7.5*,-6,-21,0,8
COc1ccc([N+](=O)[O-])cc1-n1c(C)cc(C=O)c1C,0,-1,-10,22,x,x
Cn1c(=O)c2c(NC(=O)c3c(F)cccc3F)ccnc2n(C)c1=O,0,10*,1,6,-1,3
CCc1cccc(CC)c1NC(=O)CCCC(=O)O,1,6.6*,3,9,0,0
COc1ccc(N(C2C=CS(=O)(=O)C2)S(=O)(=O)c2ccc([N+](=O)[O-])cc2)cc1 (stereo unspecified),0,-1,13,6,x,x
CN(CC(=O)NCCC1=CCCCC1)S(=O)(=O)c1ccc(Br)s1,0,0,12,-5,x,x
NC(=O)C(=O)N/N=C1\CCc2ccccc21,0,0,-2,5,x,x
CCn1c(=NC(=O)c2ccco2)sc2cc3c(cc21)OCCO3,1,5.7*,-32,3,-1,-8
Cc1ccc(/C=C/C(=O)Nc2ccc3nc4n(c(=O)c3c2)CCCCC4)cc1,0,0,-14,-19,x,x
CCOc1ccc(N(CC(=O)NC(C)(C)C)S(=O)(=O)c2ccc(SC)cc2)cc1,0,22*,13,3,0,-4
COCCNCc1nc2c(c(=O)n(C)c(=O)n2C)n1Cc1ccccc1Cl,0,5.1*,-4,-4,0,15
CCOC(=O)c1oc2ccccc2c1NC(=O)c1ccccc1C,0,0,-2,11,x,x
O=C(/C=C/c1cccc([N+](=O)[O-])c1)Nc1nc2nccc(-c3ccccc3)n2n1,0,0,5,2,x,x
C[n+]1ccccc1/C=C/c1ccc([N+](=O)[O-])cc1,0,6.6*,-11,2,0,1
COc1ccc(-c2c(C)oc3cc(OCC(=O)OC(C)C)ccc3c2=O)cc1OC,0,0,2,10,x,x
O=C(Cn1c(=O)oc2cc(S(=O)(=O)N3CCc4ccccc43)ccc21)NC1CCCC1,0,7.5*,9,-7,1,-6

# Source: PubChem (The Scripps Research Institute Molecular Screening Center)
